This passage reports growth inhibition results from PubChem BioAssay (NCI).

About 79,000 compounds went through this panel and 15% of them were active in at least one assay; those are over-represented in the sample as a whole. Values without a mark were called inactive. Activity calls are given as the source filed them. Cut-off read from the data, not from the text of the source: active = growth inhibition above about 70%; inactive = the rest.

Experiment [1] in a line: NCI Yeast Anticancer Drug Screen. Data for the rad50 strain (AID 155).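 Note: 0% = growth of vehicle-only cultures of the same strain.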 To be noted: S. cerevisiae rad50 strain growth inhibition, active compounds read high; at 50.0 µM unless noted. Summed up: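 Compounds were tested on a yeast strain with an engineered DNA damage repair alteration; the reported value is growth inhibition normalised to vehicle treatment.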
Experiment [2] can be described thus: NCI Yeast Anticancer Drug Screen. Data for the mec2-1 strain (AID 157). The settings on record: S. cerevisiae mec2-1 strain, active compounds read high; at 50.0 µM unless noted. Summed up:
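mec2-1 yeast strain, carrying an alteration in DNA damage repair or cell cycle control, was exposed to compounds; growth inhibition was measured relative to vehicle-treated controls.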

Experiment [3] is described as follows: NCI Yeast Anticancer Drug Screen. Data for the sgs1 mgt1 strain (AID 161).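 Note: 0% = growth of cultures given vehicle only.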 To be noted: S. cerevisiae sgs1 mgt1 strain, active compounds read high; at 50.0 µM unless noted. The method, boiled down:
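Growth of a repair-deficient yeast mutant was monitored after compound treatment and expressed as inhibition relative to vehicle-treated cultures.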

Experiment [4] in a line: NCI Yeast Anticancer Drug Screen. Data for the cln2 rad14 strain (AID 165).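 Note: 0% = growth equal to vehicle treated cultures.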 To be noted: S. cerevisiae cln2 rad14 strain, active compounds read high; at 50.0 µM unless noted. The method, boiled down:
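Yeast carrying cln2 and rad14 alterations (cell cycle control and DNA damage repair) were exposed to compounds. Growth inhibition was measured against vehicle-treated controls.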

Experiment [5] in a line: NCI Yeast Anticancer Drug Screen. Data for the bub3 strain (AID 167). The settings on record: S. cerevisiae bub3 mutant strain, active compounds read high; at 50.0 µM unless noted. Summed up: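 Growth of a checkpoint-deficient yeast mutant is measured after compound exposure. Values represent inhibition relative to vehicle.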
The nature of experiment [6]: NCI Yeast Anticancer Drug Screen. Data for the mlh1 rad18 strain (AID 175). The settings on record: S. cerevisiae mlh1 rad18 strain growth inhibition, active compounds read high; at 50.0 µM unless noted. Summed up: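 Growth inhibition of the yeast strain was measured after compound exposure and expressed relative to vehicle-treated controls. The strain carries defined defects in DNA damage repair.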

Take `CC1(O)CCCC1(C)O` (configuration not stated): the growth inhibition in experiment [1] is -29.1%; in experiment [2], -21.1%; in experiment [3] it was -19.1%; in experiment [4], -38.9%; in experiment [5], -21.7%; in experiment [6], -23.8%.

For `CC(=O)c1ccccc1NC=O`, the growth inhibition is -7.55% in experiment [1]; -10.2% in experiment [2]; -12.1% in experiment [3]; -40.9% in experiment [4]; -15.3% in experiment [5]; 4.15% in experiment [6].

On to `CCCCN1CCC(N)=NC1=O`, for which the growth inhibition in experiment [1] is 10.1%; in experiment [2], -24.9%; in experiment [3], -9.1%; in experiment [4] it was 9.2%; in experiment [5], -5.6%; in experiment [6], -4.15%.

In the case of `CCCCCCCCCCCCCCCCCCNC(=S)N/N=C/c1ccccc1[N+](=O)[O-]`, the growth inhibition in experiment [1] is -17.1%; in experiment [2], 2.75%; in experiment [3], -20.1%; in experiment [4] it was 4.95%; in experiment [5], -13.1%; in experiment [6], -7.65%.

Turning to `O=c1oc2c3ccc4ccccc4c3n(CCN3CCOCC3)c2c2ccccc12`, the growth inhibition in experiment [1] was 19.1%; in experiment [2], -3.6%; in experiment [3], -29.6%; in experiment [4], 2.35%; in experiment [5], -19.9%; in experiment [6], -3.9%.

In the case of `O=C(O)[C@H](Cc1ccccc1)N1C(=O)N[C@@H](Cc2ccccc2)C1=O`, the growth inhibition in experiment [1] was -21.6%; in experiment [2] it was -1.7%; in experiment [3], 4.75%; in experiment [4], 2.35%; in experiment [5], 3.6%; in experiment [6], -2.7%.

Take `CCOC(=O)c1c(C(=O)OCC)c2cccn2c2c1cnn2-c1ccccc1`: the growth inhibition in experiment [1] is -0.85%; in experiment [2] it was 1.65%; in experiment [3], 5.1%; in experiment [4] it was 5.55%; in experiment [5], -20.8%; in experiment [6], -2.55%.

As to `C=C1C(=O)OC2CC1C(OC(C)=O)CC1(C)OC1CCC1(C)OC1CCC2(C)O` (configuration not stated), the growth inhibition is -4.4% in experiment [1]; -0.1% in experiment [2]; 1.05% in experiment [3]; -2.7% in experiment [4]; -9.55% in experiment [5]; -3.4% in experiment [6].

With `COc1cc2c3c([nH]c2c(OC)c1OC)CCN(Cc1ccccc1)C3`, the growth inhibition in experiment [1] was -27.7%; in experiment [2] it was -15.1%; in experiment [3], -10.2%; in experiment [4], 6.1%; in experiment [5] it was -0.7%; in experiment [6] it was 10.8%.

For `COC(=O)C(=O)c1c(C(=O)OC)nc2nnc(N)n2c1-c1cccc([N+](=O)[O-])c1`, the growth inhibition in experiment [1] was 23.6%; in experiment [2], -4.35%; in experiment [3] it was 3.1%; in experiment [4] it was 17.3%; in experiment [5], 12.4%; in experiment [6], 18%.

With `O=C(Nc1ccccc1)Nc1ccc2c(c1)oc1ccccc12`, the growth inhibition was 8.85% in experiment [1]; 6.7% in experiment [2]; 9.6% in experiment [3]; 28% in experiment [4]; 10.9% in experiment [5]; 25.6% in experiment [6].

As to `CC(=O)NC(CCC(C)C)C(=O)O` (configuration not stated), the growth inhibition in experiment [1] was -0.05%; in experiment [2], 25.2%; in experiment [3], 4.75%; in experiment [4], -13.6%; in experiment [5] it was 15.6%; in experiment [6] it was -7.35%.

As to `OCC(O)COc1ccc(Cl)cc1` (configuration not stated), the growth inhibition in experiment [1] is -5%; in experiment [2], -12.8%; in experiment [3], -1.25%; in experiment [4], 2.05%; in experiment [5], 6.4%; in experiment [6], 9%.

Turning to `O=[N+]([O-])C(c1ccccc1)C(c1ccccc1)C(c1ccccc1)[N+](=O)[O-]` (configuration not stated), the growth inhibition in experiment [1] is 4.25%; in experiment [2], 6.05%; in experiment [3], 5.6%; in experiment [4] it was 23.2%; in experiment [5], 22.6%; in experiment [6] it was 10%.

On to `Clc1cccc(Cl)c1C1SCc2nc3cc4ccccc4cc3n21` (configuration not stated), for which the growth inhibition was -1.8% in experiment [1]; -12.1% in experiment [2]; 24.9% in experiment [3]; -0.55% in experiment [4]; 14% in experiment [5]; 14% in experiment [6].

As for `Cc1ccc(S(=O)(=O)ONNc2nccc3ccccc23)cc1`, the growth inhibition in experiment [1] was 16.9%; in experiment [2], 7.05%; in experiment [3], 1.55%; in experiment [4], -16.8%; in experiment [5], 1.15%; in experiment [6], 19.4%.

Regarding `Cc1ccc(C2SC(N)=Nc3c2c(C)nn3C(=O)c2ccc(Cl)cc2)cc1` (configuration not stated), the growth inhibition in experiment [1] was -36.1%; in experiment [2], -42%; in experiment [3], -16.4%; in experiment [4], -33.5%; in experiment [5] it was -27.6%; in experiment [6], -24.9%.

With `C/C=C/C(=O)Nc1cccc(OC(=O)NC(C)(C)C)c1`, the growth inhibition in experiment [1] was 9.2%; in experiment [2], 13.1%; in experiment [3] it was 3.55%; in experiment [4] it was -2%; in experiment [5] it was 18%; in experiment [6], 1.65%.

In the case of `CC(=O)Nc1ccccc1C(C#N)Cc1ccccc1` (configuration not stated), the growth inhibition is 13.3% in experiment [1]; 5.55% in experiment [2]; 14.1% in experiment [3]; -32.4% in experiment [4]; 1.15% in experiment [5]; 8.95% in experiment [6].

Turning to `O=[N+]([O-])c1ccc(/C=C(/c2ccc([N+](=O)[O-])o2)S(=O)(=O)c2ccccc2)cc1`, the growth inhibition was 64.8% in experiment [1]; 13.8% in experiment [2]; 76.8% (active) in experiment [3]; 43% in experiment [4]; -1.25% in experiment [5]; 60.5% in experiment [6].

With `O=c1[nH]c2[nH]c(=S)[nH]c(=O)c2[nH]1`, the growth inhibition in experiment [1] was 6.3%; in experiment [2], 0.85%; in experiment [3], -8.5%; in experiment [4], -11.7%; in experiment [5], -3.4%; in experiment [6], -13.8%.

Take `COc1cc(O)c(C/C=C/c2ccccc2)cc1O`: the growth inhibition in experiment [1] is 49.6%; in experiment [2], 21.4%; in experiment [3], 27.6%; in experiment [4], -12.3%; in experiment [5], 29.1%; in experiment [6] it was 64.9%.
